Inconclusive results are not listed. The source made the active and inactive calls. Calls follow the shape of the dose curve; as a rule, active = well fitted curve in the direction sought with a large enough effect; inconclusive = small, poorly fitted or top-dose-only effect, or another doubt; inactive = no such curve, though single readings can be large; an effect the other way counts as inactive or inconclusive.
Assays:
[1] = molecular target: Glutathione peroxidase 1 (Homo sapiens) (UniProt P07203); test: Primary qHTS Assay for Inhibitors of Recombinant Selenoprotein Glutathione Peroxidase 1 (GPX1) (AID 1845191); also: nearly all actives have a fitted effect of over 65% in size; as to activity, negative = inhibition: % is scaled to controls: 0 for no effect and ±100 for the full control effect
In short: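 GPX1 10 nM, GR 100 nM, GSH 1 mM, NADPH 0.5 mM, CHP 0.5 mM (final). 30-min cpd preincubation, RT. Ex340/Em450 read t=0, t=15 min.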

[2] = molecular target: Phospholipid hydroperoxide glutathione peroxidase GPX4 (Homo sapiens) (UniProt P36969); test: Primary qHTS Assay for Inhibitors of Recombinant Selenoprotein Glutathione Peroxidase 4 (GPX4) (AID 1845192); also: nearly all actives have a fitted effect of over 65% in size; as to activity change, negative = inhibition: series mostly up to about 50 µM; % is scaled to controls: 0 for no effect and ±100 for the full control effect
In short: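 qHTS, GR-coupled: GPX4 200 nM + cpd 30 min RT → GSH 1 mM, NADPH 0.5 mM, GR 100 nM → CHP 0.5 mM start; fluor 340/450 at t0 and t15 min; no-enzyme wells as control.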

[3] = molecular target: Luciferin 4-monooxygenase (Photinus pyralis) (UniProt P08659); test: Primary firefly luciferase (FLuc) qHTS assay for identification of artifact compounds. (AID 1845220); also: nearly all actives have a fitted effect of over 60% in size;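 as to activity change, negative = inhibition: series mostly up to about 54 µM; plate controls were DMSO vehicle for no effect and no enzyme for full effect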
In short: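 In this counter-screen for luciferase artifacts, test compounds met substrate (10 uM each luciferin and ATP) before 10 nM enzyme started the reaction. Light output was measured 5 min later.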

[4] = Primary fluorescence-based thiol-reactive (MSTI) qHTS assay for identification of artifact compounds. (AID 1845221); also: nearly all actives have a fitted effect of over 65% in size; also: potency is read from the fitted curve at half-maximal effect;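 as to activity change, negative = thiol reactive: series mostly up to about 54 µM; thiol-reactive compounds lower the probe fluorescence signal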
In short: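 In PBS pH 7.4 with 2% DMSO, each compound met 4 uM MSTI for one hour at ambient temperature, shielded from light, before fluorescence detection.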

[5] = tested on: Nanoluciferase (engineered Oplophorus gracilirostris luciferase); test: Primary Nanoluciferase (NLuc) qHTS assay for identification of artifact compounds. (AID 1845222);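 also: NLuc secreted into diluted conditioned medium of S16 cells; series mostly up to about 54 µM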
In short: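 Using secreted nanoluciferase in S16 culture medium (0.22 um filtered, 1:55 dilution), compounds were preincubated 15 min at RT. Signal was generated with Nano-Glo reagent (1:100) over 5 min.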

[6] = Primary redox qHTS assay for identification of artifact compounds. (AID 1845223);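 also: 0% = DMSO and 100% = reference compound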
In short: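 Redox-cycling detection via DTT (250 uM final) oxidation coupled to Amplex Red (25 uM)/HRP (250 mU/mL) in HBSS. 15 min preincubation plus 30 min after DTT, room temperature. Ex/Em 525/598 nm; 4-parameter Hill fit against DMSO and 10 uM DA3003.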

Sequence of Phospholipid hydroperoxide glutathione peroxidase GPX4 (Homo sapiens) (P36969 whole entry, looked up): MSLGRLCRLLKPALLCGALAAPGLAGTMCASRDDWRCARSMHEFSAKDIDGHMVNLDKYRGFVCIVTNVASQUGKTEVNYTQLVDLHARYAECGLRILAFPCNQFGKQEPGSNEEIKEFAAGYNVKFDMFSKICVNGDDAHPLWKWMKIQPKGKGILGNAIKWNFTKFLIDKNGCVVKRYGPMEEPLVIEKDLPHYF
Sequence of Glutathione peroxidase 1 (Homo sapiens) (P07203 whole entry, looked up): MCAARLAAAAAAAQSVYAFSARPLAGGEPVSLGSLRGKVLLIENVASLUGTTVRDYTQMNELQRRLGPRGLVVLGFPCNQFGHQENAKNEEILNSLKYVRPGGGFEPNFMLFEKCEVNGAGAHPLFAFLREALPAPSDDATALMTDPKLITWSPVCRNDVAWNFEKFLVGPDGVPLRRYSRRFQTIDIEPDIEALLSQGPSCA

COC1(CC(C)C)NC(=O)C(O)(Cc2ccccc2)NC1=O (stereo unspecified)
inactive: Potency [1] | Potency [2] | Potency [3] | Potency [4] | Potency [5] | Potency [6]

CC(/C=C/C1(O)C2(C)COC1(C)CC(=O)C2)O[C@@H]1O[C@H](CO)[C@@H](O)[C@H](O)[C@H]1O (stereo partly specified)
inactive: Potency [1] | Potency [2] | Potency [3] | Potency [5] | Potency [6]
active: Potency [4] 10.3 µM

OC[C@H]1O[C@@H](OC(CCCCc2ccc(O)cc2)CCc2ccc(O)cc2)[C@H](O[C@@H]2OC[C@](O)(CO)[C@H]2O)[C@@H](O)[C@@H]1O (stereo partly specified)
inactive: Potency [1] | Potency [2] | Potency [3] | Potency [4] | Potency [5] | Potency [6]

CC[C@H](C)/C=C(C)/C=C/C(=O)Cc1cc(O)c(C)c(O)c1C=O
active: Potency [4] 14.7 µM
inactive: Potency [1] | Potency [2] | Potency [3] | Potency [5] | Potency [6]

Cc1cc(Nc2ncc(Cl)c(Nc3ccccc3S(=O)(=O)C(C)C)n2)c(OC(C)C)cc1C1CCNCC1
inactive: Potency [1] | Potency [2] | Potency [3] | Potency [4] | Potency [5] | Potency [6]

CC1OC(OC2C(O)C(C(=O)O)OC(OC3CCC4(C)C(CCC5(C)C4C=CC4=C6CC(C)(C)CC(O)C6(C)CCC45C)C3(C)C)C2OC2OCC(O)C(O)C2O)C(O)C(O)C1O (stereo unspecified)
inactive: Potency [1] | Potency [2] | outcome [3] inactive [at 11.6 µM] | activity change, negative = thiol reactive [4] 161% [at 11.5 µM] | activity, negative = inhibition [5] -10.9% [at 11.6 µM] | redox activity (% of DA3003) [6] 18.4% [at 11.5 µM]

O=C1CC(c2ccc([N+](=O)[O-])cc2)=NN1c1ccccc1
active: Potency [4] 4.74 µM
inactive: Potency [1] | Potency [2] | Potency [3] | Potency [5] | Potency [6]

O=C(O)Cc1nn(Cc2nc3cc(C(F)(F)F)ccc3s2)c(=O)c2nccnc12
inactive: Potency [1] | Potency [2] | Potency [3] | Potency [4] | Potency [5] | Potency [6]

CCCOc1ccn2c(C(C)=O)cc(-c3ccccc3S(C)(=O)=O)c2c1
inactive: Potency [1] | Potency [2] | Potency [3] | Potency [4] | Potency [5] | Potency [6]

O=C(O)C[C@H]1CCC(=O)[C@@H]1C/C=C\CCOC1OC(CO)C(O)C(O)C1O (stereo partly specified)
inactive: Potency [1] | Potency [2] | Potency [3] | Potency [5] | Potency [6]
active: Potency [4] 7.36 µM

C=C1C2=CC(O)C(C)C1(C)CC/C(C)=C/CCC1(C)OC1C2=O (stereo unspecified)
inactive: Potency [1] | Potency [2] | Potency [3] | Potency [4] | Potency [5] | Potency [6]

Nc1c(Br)cc(Br)cc1CNC1CCC(O)CC1 (stereo unspecified)
inactive: Potency [1] | Potency [2] | Potency [3] | Potency [4] | Potency [5] | Potency [6]

COc1ccc([C@@H]2N[C@H](C(=O)O)Cc3c2[nH]c2ccccc32)cc1CN1CCN(c2ccccc2F)CC1
inactive: Potency [1] | Potency [2] | Potency [3] | Potency [4] | Potency [5] | Potency [6]

Nc1ncnc2c1ncn2[C@H]1CCCO1
inactive: Potency [1] | Potency [2] | Potency [3] | Potency [4] | Potency [5] | Potency [6]

C[C@@H]1O[C@@H](O[C@H]2[C@H](O[C@H]3[C@H](O[C@H]4CC[C@@]5(CO)C(CC[C@]6(C)C5CC=C5C7CC(C)(C)C[C@@H](O)[C@]7(C)CC[C@]56C)C4(C)C)O[C@H](C(=O)O)[C@@H](O)[C@@H]3O)OC[C@@H](O)[C@@H]2O)[C@H](O)[C@H](O)[C@H]1O (stereo partly specified)
inactive: Potency [1] | Potency [2] | outcome [3] inactive [at 11.6 µM] | activity change, negative = thiol reactive [4] 150% [at 11.5 µM] | activity, negative = inhibition [5] -0.0839% [at 11.6 µM] | redox activity (% of DA3003) [6] 0.809% [at 11.5 µM]

C/C=C(\C)C(=O)O[C@@H](C)[C@H]1CC[C@]2(O)C3CCC4C[C@@H](OC5CC(OC)C(OC6CC(OC)C(OC7CC(OC)C(OC8OC(C)C(OC9OC(CO)C(O)C(O)C9O)C(OC)C8O)C(C)O7)C(C)O6)C(C)O5)CC[C@]4(C)C3[C@H](O)[C@@H](O)[C@]12C (stereo partly specified)
inactive: outcome [1] inactive [at 9.52 µM] | activity change, negative = inhibition [2] -0.387% [at 9.73 µM] | outcome [3] inactive [at 11.6 µM] | activity change, negative = thiol reactive [4] 94.5% [at 11.5 µM] | activity, negative = inhibition [5] 0.355% [at 11.6 µM] | redox activity (% of DA3003) [6] 14% [at 11.5 µM]

CC1=CC(=O)OC(C)(CC(C)(O)C(=O)O)C1 (stereo unspecified)
inactive: Potency [1] | Potency [2] | Potency [3] | Potency [4] | Potency [5] | Potency [6]

C=C[C@@]1(C)CC(=O)C2[C@](C)(O1)[C@@H](OC(C)=O)[C@@H](O)[C@H]1C(C)(C)CCC[C@]21C (stereo partly specified)
inactive: Potency [1] | Potency [2] | outcome [3] inactive [at 11.6 µM] | activity change, negative = thiol reactive [4] 58.5% [at 11.5 µM] | activity, negative = inhibition [5] 3.51% [at 11.6 µM] | redox activity (% of DA3003) [6] 11% [at 11.5 µM]

CC1CCC2(O1)C(C)(C)CC(O[C@@H]1O[C@H](CO[C@@H]3OC[C@](O)(CO)[C@H]3O)[C@@H](O)[C@H](O)[C@H]1O)CC2(C)O (stereo partly specified)
inactive: Potency [1] | Potency [2] | Potency [3] | Potency [5] | Potency [6]
active: Potency [4] 13 µM

CC(C)CC1(C(=O)OCc2ccc(O[C@@H]3O[C@H](CO)[C@@H](O)[C@H](O)[C@H]3O)cc2)CC(=O)OC(C(=O)O)CC(=O)OCC2OC(O1)C(OC(=O)/C=C/c1ccc(O)cc1)C(O)C2O (stereo partly specified)
inactive: Potency [1] | Potency [2] | activity change, negative = inhibition [3] 3.35% [at 11.6 µM] | activity change, negative = thiol reactive [4] 14.7% [at 11.5 µM] | activity, negative = inhibition [5] -4.21% [at 11.6 µM] | redox activity (% of DA3003) [6] 23.6% [at 11.5 µM]

CC(=O)O[C@@H]1C[C@@]23C[C@@]24CC[C@H](OC2OC[C@@H](O)[C@H](O)[C@H]2O)C(C)(C)[C@@H]4CC[C@H]3[C@]2(C)CC3OC4(C[C@@H](C)C3[C@@]12C)OCC1(C)OC14 (stereo partly specified)
inactive: Potency [1] | Potency [2] | Potency [3] | Potency [4] | Potency [5] | Potency [6]

COc1cc(N2CCC(O)CC2)ccc1Nc1cc(Nc2ccccc2S(=O)(=O)C(C)C)c2cc[nH]c2n1
inactive: Potency [1] | Potency [2] | Potency [3] | Potency [5] | Potency [6]
active: Potency [4] 0.927 µM

C[C@@H]1C[C@H](O)/C=C/[C@H](O)[C@@H](O)CC(=O)O1
inactive: Potency [1] | Potency [2] | Potency [3] | Potency [4] | Potency [5] | Potency [6]

CC(=O)O[C@@H]1[C@H]2[C@@H](OC(=O)c3ccccc3)[C@@H](C)C[C@]2(O)[C@H](OC(C)=O)[C@@]2(C)[C@@H]3CC(C)(C)C(=O)[C@]3(OC(C)=O)C[C@@]12C
inactive: Potency [1] | Potency [2] | Potency [3] | Potency [4] | Potency [5] | Potency [6]

CC(C)(O)/C=C1/C(=O)C(C)(C)C(=O)C(C)(C)C1(O)O[C@@H]1O[C@H](COC(=O)c2cc(O)c(O)c(O)c2)[C@@H](O)[C@H](O)[C@H]1O (stereo partly specified)
inactive: Potency [1] | Potency [2] | Potency [3] | Potency [5] | Potency [6]
active: Potency [4] 0.707 µM

O=C(NN1CCCCC1)c1nn(-c2ccc(Cl)cc2Cl)c(-c2ccc(C#Cc3ccc(C(F)(F)F)cc3)s2)c1CNS(=O)(=O)N1CCCC1
inactive: Potency [1] | Potency [2] | Potency [3] | Potency [4] | Potency [5] | Potency [6]

CC(C)Nc1cc(-c2c[nH]c(C(=O)N[C@H](CO)c3cccc(Cl)c3)c2)c(Cl)cn1
inactive: Potency [1] | Potency [2] | Potency [3] | Potency [4] | Potency [5] | Potency [6]

O=C(c1ccccn1)c1cnn2c(-c3ccncc3)ccnc12
inactive: Potency [1] | Potency [2] | Potency [3] | Potency [4] | Potency [5] | Potency [6]

CC(C)C(=O)O[C@@H]1[C@@H](O)[C@@H](O[C@H]2O[C@H](CO)[C@@H](O)[C@H](O)[C@H]2O)O[C@H](CO)[C@H]1O
inactive: Potency [1] | Potency [2] | Potency [3] | Potency [4] | Potency [5] | Potency [6]

O=C(O[C@H]1[C@@H]2C[C@@H]3OC[C@@](O)([C@H]2[C@H](O[C@@H]2O[C@H](CO)[C@@H](O)[C@H](O)[C@H]2O)O3)[C@@H]1O)c1ccccc1
inactive: Potency [1] | Potency [2] | Potency [3] | Potency [5] | Potency [6]
active: Potency [4] 5.19 µM

COC(=O)C1=C[C@@H](O)[C@@H](O)[C@H](O[C@@H]2O[C@H](COC(=O)/C=C/c3ccccc3)[C@@H](O)[C@H](O)[C@H]2O)C1
inactive: Potency [1] | Potency [2] | Potency [3] | Potency [4] | Potency [5] | Potency [6]

CC(=O)O[C@H](C[C@@H](C)[C@H]1C(=O)[C@H](O)[C@@]2(C)[C@@H]3CCC4C(C)(C)[C@@H](O[C@@H]5OC[C@H](O)[C@H](O)[C@H]5O)CC[C@@]45C[C@@]35CC[C@]12C)[C@@H]1OC1(C)C (stereo partly specified)
inactive: Potency [1] | Potency [2] | Potency [3] | Potency [4] | Potency [5] | Potency [6]

CC(=O)OCCC(C)CCC1C(C)(O)CCC2C(C)(C)CCCC21C (stereo unspecified)
inactive: Potency [1] | Potency [2] | Potency [3] | Potency [4] | Potency [5] | Potency [6]

Cc1ccc(Sc2cncc3sc(C(N)=O)cc23)cc1
inactive: Potency [1] | Potency [2] | Potency [3] | Potency [4] | Potency [5] | Potency [6]

COC(=O)C1(Cc2ccc(O)cc2)OC(=O)C(OC)=C1c1ccc(O)cc1 (stereo unspecified)
inactive: Potency [1] | Potency [2] | Potency [3] | Potency [4] | Potency [5] | Potency [6]

CC1=C2C(=O)O[C@@H](c3ccoc3)[C@]2(C)CCC1
inactive: Potency [1] | Potency [2] | Potency [3] | Potency [4] | Potency [5] | Potency [6]

— PubChem BioAssay (NCATS)
